The list is not random: actives were taken first. Their share in the collection is about 9.4%.
SMN2 splice up – SMN2 splice variant enhancement. HEK293 SMN2-luciferase splicing reporter, luminescence, 30-36 h. Potency, µM (highest dose often 46.1 µM), for inactives: at the top dose activity change, positive = activation, actives largely listed as activators. 210,000 compounds, 2.8% hits; also: % of control where 0% means no effect; nearly all actives have a fitted effect of over 55% in size
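HEK293 cells carry an SMN2 minigene-luciferase reporter in which exon 7 inclusion puts luciferase in frame. Cells were seeded at 2000 cells/well, attached for 10-12 hours, then exposed to compounds for 30-36 hours at 37C before ONE-Glo luminescence.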
ELG1 repair inh – ELG1-dependent DNA repair inhibition | HEK293T ELG1-luciferase reporter, luminescence, 16 h; DNA damage induced by 5-fluorouridine | Potency, µM (series often up to 46.1 µM), for inactives: at the highest dose activity change, negative = inhibition, most hits filed as inhibitors | 330,000 compounds, 2.3% hits | AID 504467; also: % is scaled to controls: 0 for no effect and ±100 for the full control effect; nearly all actives have a fitted effect of over 55% in size
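DMSO vehicle served as the neutral condition. Each well held 2,000 cells given 5-fluorouridine plus compound; after 16 hr at 37 °C/5% CO2, ONE-Glo was added and luciferase measured 30 min later.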
FLuc modulator – counter-screen for miR-21 project: firefly luciferase inhibitors or activators. P08659. purified FLuc, Km substrates, luminescence inhibition. Potency, µM (top dose mostly 57.5 µM), inactives show top-dose activity change, negative = inhibition, most hits filed as inhibitors. 360,000 compounds, 6.9% hits. AID 588342;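 also: plate controls were vehicle for no effect and reference inhibitor for full effect; nearly all actives have a fitted effect of over 55% in size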
Target sequence (P08659 whole entry, looked up): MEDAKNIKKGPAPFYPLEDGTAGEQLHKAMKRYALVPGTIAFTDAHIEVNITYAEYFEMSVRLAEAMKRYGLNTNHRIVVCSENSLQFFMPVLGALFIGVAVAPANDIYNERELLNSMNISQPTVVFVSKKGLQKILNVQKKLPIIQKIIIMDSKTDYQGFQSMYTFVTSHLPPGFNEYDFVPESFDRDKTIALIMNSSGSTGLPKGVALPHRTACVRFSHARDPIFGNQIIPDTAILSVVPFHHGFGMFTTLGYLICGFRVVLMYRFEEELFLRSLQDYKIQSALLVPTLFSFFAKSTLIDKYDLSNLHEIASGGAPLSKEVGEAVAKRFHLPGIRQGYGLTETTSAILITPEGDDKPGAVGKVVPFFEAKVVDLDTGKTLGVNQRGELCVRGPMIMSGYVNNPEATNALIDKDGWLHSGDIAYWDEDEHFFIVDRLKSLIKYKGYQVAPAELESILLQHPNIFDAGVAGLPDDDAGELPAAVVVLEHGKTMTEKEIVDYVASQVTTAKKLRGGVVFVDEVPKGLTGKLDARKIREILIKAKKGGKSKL
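Purified P. pyralis luciferase, 10 nM final, with Km-level 10 uM D-luciferin and 10 uM ATP in 50 mM Tris acetate pH 7.5, 10 mM Mg acetate, 0.01% Tween-20, 0.05% BSA; 6-point qHTS titration about 60 µM downward; luminescence read.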
NPC1 prom act – activators of NPC1 promoter | AID 485313 | 320,000 compounds, 2.4% hits | Huh7 NPC1 promoter luciferase reporter, 24 h | Potency, µM (highest dose often 9.22 µM), without a hit: top-dose activation, most hits filed as activators; also: % of control where 0% means no effect; nearly all actives have a fitted effect of over 60% in size
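Compounds in DMSO were transferred onto Huh7 NPC1-luciferase reporter cells pre-incubated 2 h; after 24 h at 37 °C, Amplite reagent was dispensed and luminescence recorded 10 min later.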
Rab9 prom act – activates the Rab9 promoter. Huh7 Rab9 promoter-luciferase reporter, luminescence, 24 h. Potency, µM (titrated, usually from 9.22 µM), for inactives: top-dose activation, negative = inhibition, usual class: activators. 320,000 compounds, 2.8% hits. AID 485297; also: % of control where 0% means no effect; nearly all actives have a fitted effect of over 60% in size
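Steps: seed 1500 Huh7 Rab9-luc cells per well, rest 2 h at 37 °C; add compound in DMSO; incubate 24 h; add luciferase reagent, 10 min ambient; read luminescence.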
ELG1 genotoxic – induces genotoxicity in HEK293T cells with luciferase-tagged ELG1. HEK293T ELG1-luciferase reporter, luminescence, 16 h. Potency, µM (top dose mostly 46 µM), without a hit: at the highest dose activity change, positive = activation, hits mostly activators. 330,000 compounds, 1.3% hits. AID 504466; also: % of control where 0% means no effect; nearly all actives have a fitted effect of over 60% in size
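Quantitative HTS format in 1536-well plates. HEK293T ELG1-luciferase reporter cells receive test compound and are incubated 16 hr at 37 °C, 5% CO2; ONE-Glo added, 30 min room temperature, then luminescence read.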
Starred values were filed as active, the others as inactive; ? = inconclusive; / = no result given; [ ] = dose if it differs, or a comment. Calls follow the shape of the dose curve; as a rule, active = well fitted curve in the direction sought with a large enough effect; inconclusive = small, poorly fitted or top-dose-only effect, or another doubt; inactive = no such curve, though single readings can be large; an effect the other way counts as inactive or inconclusive. Potency is read from the fitted curve at half-maximal effect.

SMILES	SMN2 splice up	ELG1 repair inh	FLuc modulator	NPC1 prom act	Rab9 prom act	ELG1 genotoxic
Cc1ccccc1C(=O)Nc1cccc(NC(=O)c2ccc(-c3ccc(Br)cc3)o2)c1	24.4%	9.2µM*	4.78µM*	-2.8%	-1.1%	-0.4%
O=C1CC(c2ccccc2)CC(O)=C1C=Nc1cccc(Cl)c1 (stereo not drawn)	-3.2%[1.84 µM]	6.5%	7.57µM*	-5.8%	-5.6%	1.4%
CN(C(=O)c1cnccn1)c1nnc(-c2cnccn2)s1	-3.2%	-4.4%	?	-1.0%	2.6%	0.5%
O=C(NCc1cccc(F)c1)C1CCN(c2nc3ccccc3nc2C(F)(F)F)CC1	/	/	-0.7%	/	/	/
Cc1nn(-c2ccccc2)c(C)c1/C=N/Nc1nc2ccccc2[nH]1	3.16µM*	?	0.849µM*	0.708µM*	0.501µM*	5.17µM*
O=C(CCc1nc2ccccc2[nH]1)N1CCN(C(=O)c2ccco2)CC1	/	-4.2%	6.3%	1.3%	-4.1%	4.6%
CCOCCc1nn2c(=O)cc(COC(=O)c3ccc(NC(=O)C(C)(C)C)cc3)nc2s1	/	/	-3.5%	/	/	/
O=C1C(Nc2ccccc2)=C(N2CCCCC2)C(=O)c2ccccc21	-57.8%	?	-9.2%	-38.0%	-26.5%	-0.9%
CCN(CC)C(=O)[C@H]1CC(CC(=O)NCCN2CCOCC2)C(=O)N2CCc3c([nH]c4ccc(OC)cc34)[C@]12C (stereo partly drawn)	/	?	/	/	/	-2.6%
CCOC(=O)c1cc2c(=O)c3ccccc3oc2nc1C	/	?	6.01µM*	22.2%	?	9.2µM*
Clc1ccccc1Nc1nc2ccccc2o1	/	?	1.69µM*	?	0.794µM*	?
CCCCCCN1CC(O)=C(c2nc3ccccc3[nH]2)C1=N	/	?	-17.4%	22.4%	20.2%	11.6%
CCCC12CN3CC(CCC)(CN(C1)C3c1c(C)[nH]c(=O)[nH]c1=O)C2=O (stereo not drawn)	-4.5%	/	-0.1%	/	/	/
O=C(Nc1sc2c(c1C(=O)O)CCCC2)c1cccs1	?	15.5%	16.9µM*	17.5%	2.5%	-8.4%
NCCCc1c(-c2ccccc2)nc(N)[nH]c1=O	7.4%[9.22 µM]	/	/	/	/	/
Cc1cc(C)c(-n2c(SCc3nc4ccccc4s3)n[nH]c2=O)c(C)c1	/	-23.8%	2.7%	-8.4%	-1.1%	-4.2%
Cc1nc2c(ccc3nc(NC(=O)C(c4ccccc4)c4ccccc4)sc32)s1	-63.5%	?	-1.1%	-8.2%	-5.2%	2.1%
O=C(Nc1cccnc1)Nc1cccc([N+](=O)[O-])c1	/	-10.8%	-18.2%	10.6%	5.3%	-8.5%
COc1ccc(OCc2cc(-c3ccc(Cl)cc3)no2)cc1	0.9%	-0.8%	-13.7%	-0.7%	-4.8%	2.9%
COc1ccc(NC(=O)CSc2oc(-c3ccc(F)cc3)nc2S(=O)(=O)c2ccc(C)cc2)c(OC)c1	-5.3%	/	-1.6%	/	/	/
CC(C(=O)O/N=C(\N)c1ccccn1)c1ccc([N+](=O)[O-])cc1 (stereo not drawn)	/	?	-3.8%	1.3%	5.0%	?
O=C(Nc1ccc2c(c1)OCO2)NC1CCN(Cc2ccccc2)CC1	?	?	16.9µM*	11.9%	2.5%	?
CCS(=O)(=O)n1nc(-c2ccc(Cl)cc2)nc1SCc1ccccc1	14.1µM*	?	15.1µM*	28.8%	?	16.8%
N#C/C(=C\c1ccc(N2CCOCC2)c([N+](=O)[O-])c1)c1nc2ccccc2[nH]1	-7.1%	?	15.1µM*	18.3%	-0.8%	-1.4%
CCOc1ccc(CCNC(=O)c2oc(=O)c3ccccc3c2-c2ccc(C)cc2)cc1OCC	-12.0%	/	-8.4%	/	/	/
SMILES	SMN2 splice up	ELG1 repair inh	FLuc modulator	NPC1 prom act	Rab9 prom act	ELG1 genotoxic
COC(=O)c1cc2c(s1)CS(=O)C2 (stereo not drawn)	?	?	13.5µM*	2.51µM*	3.98µM*	?
O=C(c1cn(CCOc2ccc(Cl)cc2)c2ccccc12)C1CCCCC1	9.2%	/	1.4%	/	/	/
COCCOc1ccc(C(F)(F)F)cc1NC(=O)c1ccc(C(F)(F)F)cc1	/	?	2.0%	0.2%	10.4%	1.4%
C/C(=N/NC(=O)c1ccco1)c1cccc(NC(=O)c2ccc(C)s2)c1	?	3.4%	4.78µM*	22.5%	27.1%	12.8%
Cc1c(C(=O)N2CCc3ccccc3C2)oc2ccccc12	/	?	23.9µM*	?	22.1%	14.7%
Cc1cccc(Nc2ncnc3c2cnn3C)c1C	/	/	-1.2%	/	/	/
COc1ccc(O)c(C(=O)CC(=O)c2ccc(F)cc2)c1	2.24µM*	?	12µM*	0.562µM*	0.708µM*	?
CCOc1ccc(NC(=O)C(C)n2c(=O)cc(C)c3c(C)nn(-c4ccccc4)c32)cc1 (stereo not drawn)	/	/	1.4%	/	/	/
N/C(=N\OC(=O)COc1ccc2ccccc2c1Br)c1cccnc1	-1.9%	-5.6%	19µM*	0.7%	-1.6%	11.3%
COc1ccccc1Oc1nc2c(C)cccn2c(=O)c1/C=C(\C#N)c1nc2ccccc2[nH]1	11.2%	/	-9.1%	/	/	/
O=C(CCSc1ccccc1)N1CCN(c2ccccc2)CC1	22.4µM*	?	19µM*	2.82µM*	2.82µM*	?
NC(=O)c1ccccc1NC(=O)/C=C/C(=O)O	-26.6%	9.2%	6.2%	-1.6%	1.1%	2.0%
Cc1ccc(CCNC(=O)CCN2N=C(c3ccc(C)cc3)CCC2=O)cc1	/	/	-6.5%	/	/	/
O=C(Nc1nc2ccccc2s1)c1c(F)cccc1Cl	/	?	23.9µM*	?	?	?
COc1ccc(-c2cc(C(=O)N3CCCCCC3)no2)cc1	/	?	1.9µM*	0.398µM*	0.447µM*	4.61µM*
O=C(Nc1cccc(Cn2cccn2)c1)c1cc2c(s1)CCCC2	?	?	?	0.112µM*	0.355µM*	?
CCOc1ccccc1NC(=O)Cn1c(=O)n(Cc2ccc(OC)cc2)c(=O)c2oc3ccccc3c21	/	/	-4.8%	/	/	/
CCN(CC(=O)Nc1cc(Cl)cc(Cl)c1)CC(=O)NC1CCS(=O)(=O)C1 (stereo not drawn)	/	-0.8%	/	/	/	2.8%
COc1ccc2oc(-c3ccccc3)c(C(=O)O)c2c1	/	5.6%	-4.6%	-0.9%	-3.8%	4.6%
Nc1nc(C2CC2)c(Sc2sc(N)nc2C2CC2)s1	15.8µM*	-2.0%	-1.3%	0.9%	-3.5%	-6.4%
O=C(Nc1ccc(C(=O)O)cc1)/C(=C\C=C\c1ccccc1)NC(=O)c1ccccc1Br	/	?	0.169µM*	2µM*	3.16µM*	0.6%
Cc1cccc(C(C)C)c1NC(=O)c1cc2ccccc2o1	/	-6.0%	1.5%	-3.1%	1.5%	-5.9%
CCOC(=O)c1cc(-c2ccc(C)cc2)n(CCC(=O)Nc2nc3c(C)cccc3s2)c1C	-15.3%	/	-6.5%	/	/	/
O=C(N/N=C/c1cccc(NC(=O)c2ccc(Cl)cc2)c1)c1ccc(O)cc1	/	?	1.35µM*	2.51µM*	3.98µM*	-2.1%
Cc1nn(-c2ccccc2)c(Cl)c1C(=O)N1CCN(c2ncnc3c2cnn3-c2ccccc2)CC1	-67.7%	7.31µM*	-1.4%	-5.9%	-4.1%	2.7%

Screening results from PubChem BioAssay.
